# Laboratory results published in PubChem BioAssay (EPA / NIEHS).
# Activity calls are given as the source filed them. The calls were made as follows: active = hit-call score of the fitted dose curve at least 0.9, where 1 is the maximum; inactive = score below 0.9.
# Assay: APR_HepG2_MitoMembPot_72hr: Apredica 72-hour HepG2 Assay for Mitochondrial Membrane Potential (AID 2282917)
# Details: imaging, actives raise or lower the signal
# Description: APR_HepG2_72hr is a cell-based, multiplexed-readout assay that uses HepG2, a human liver cell line, with measurements taken at 72 hours after chemical dosing in a 384-well plate.APR_HepG2_MitoMembPot_72hr is one of 10 assay component(s) measured or calculated from the APR_HepG2_72hr assay. It is designed to make measurements of dye binding, a form of membrane potential reporter, as detected with fluorescence intensity signals by HCS Fluorescent Imaging technology.Data from the assay component APR_HepG2_MitoMembPot_72hr was analyzed into 1 assay endpoint. This assay endpoint, APR_HepG2_MitoMembPot_72hr, was analyzed with bidirectional fitting relative to DMSO as the negative control and baseline of activity. Using a type of membrane potential reporter, gain or loss-of-signal activity can be used to understand changes in the signaling. Furthermore, this assay endpoint can be referred to as a primary readout, because this assay has produced multiple assay endpoints where this one serves a signaling function. To generalize the intended target to other relatable targets, this assay endpoint is annotated to the cell morphology intended target family, where the subfamily is organelle conformation.
# Cells were treated with dimethyl sulfoxide (DMSO) as a solvent control at a final concentration of 0.5% v/v or with compounds in DMSO with a resulting final DMSO concentration of 0.5% v/v. Compound treatment was done at concentrations of 0.39, 0.78, 1.56, 3.12, 6.24, 12.5, 25, 50, 100, and 200 uM in duplicate on each plate. Cells were treated with compounds for 1, 24, or 72 hr. Carbonyl […] m-chloro-phenylhydrazone (CCCP) and taxol were used as positive controls for mitochondrial function and cytoskeletal stability, respectively; DMSO served as the negative control for this experiment. Cells were fixed by the direct addition of 50 uL formaldehyde in Hank's Balanced Salt Solution (HBSS) to a final concentration of 3.7%. After incubation in the fixation medium for 30 min at room temperature (293-298 K), cells were rinsed twice with HBSS and treated with cell permeabilization buffer (16 uL of 0.5% Triton X-100) for 10 min at room temperature (293-298 K) before labeling. For mitochondrial membrane potential and mitochondrial measurements, pre-fixed cells were incubated with 50 uL of MitoTracker Red CMXRos (Invitrogen) at a concentration of 250 nM for 30 min before fixation. In the remaining cases, post-fixed cells were labeled by incubation with a multiplexed mixture of primary antibodies in HBSS for 60 min at room temperature (293-298 K) to detect immunoreactivity of c-Jun (1:500), phospho-histone H3 (1:100), phospho-histone H2A.x (1:200), p53 (1:400), alpha-tubulin (1:200) and Hoechst 33342 (2 ug/mL). Cells were labeled for multiplexed imaging on two separate plates: a) Hoechst 33342, MitoTracker Red, phospho-histone H3, and alpha-tubulin, and b) Hoechst 33342, phospho-histone H2A.x, and c-Jun. A final rinse with HBSS (50 uL) was performed before analysis. The primary and secondary antibodies for the proteins were phospho-histone H3 (rabbit anti-phospho-histone H3 and FITC-donkey anti-rabbit IgG), phospho-histone H2A.x (mouse anti-phospho-histone H2A.x and FITC-donkey anti-mouse IgG), c-Jun (rabbit anti-phospho-c-Jun and Cy3-donkey anti-rabbit IgG), p53 (sheep anti-p53 and Cy5-donkey anti-sheep IgG), alpha-tubulin (mouse anti-alpha-tubulin and Cy5-donkey anti-mouse IgG). These antibodies are available as the CellCiphr HepG2 assay kit (Millipore).Digital images of each well were captured using a Cellomics ArrayScan VTI (Thermo Scientific Cellomics) (0.8 NA objective, 0.63x optical coupler, and XF-93 filter set) at 20x magnification. The images were acquired using the autofocus feature of the ArrayScan instrument, which entails the following steps. First, the camera focuses on channel 1 (Hoechst 33342), where nuclei are identified. Second, a Z offset of 1 um is used for capturing mitochondria (MitoTracker Red). […]
row,SMILES,outcome
1,CC(C)CC(C)O (stereo not given),inactive
2,CC[C@H](C)C(=O)O[C@H]1C[C@H](O)C=C2C=C[C@H](C)[C@H](CC[C@@H](O)C[C@@H](O)CC(=O)O)[C@H]21,inactive
3,CCCCCCCCCCCCCCO,inactive
4,Cc1ccc(S(=O)(=O)NC(=O)NN2CCCCCC2)cc1,inactive
5,c1ccc(C(O[C@@H]2CCCN(CCc3ccc4c(c3)OCO4)C2)c2ccccc2)cc1,inactive
6,OC[C@H]1O[C@@](CO)(O[C@H]2O[C@H](CO)[C@@H](O)[C@H](O)[C@H]2O)[C@@H](O)[C@@H]1O,inactive
7,O=C1CN(N=Cc2ccc([N+](=O)[O-])o2)C(=O)N1,inactive
8,COc1cc(C(C)C)c2c(c1)S(=O)(=O)N(COc1cc(=O)n3cccc(OCCN4CCCCC4)c3n1)C2=O,inactive
9,CCOc1ccc2[nH]cc(C(=O)NCc3ccccc3)c(=O)c2n1,inactive
10,O=C(O)c1cccc(C[C@@H]2COc3ccc(OCc4nc5cc(F)ccc5s4)cc3[C@@H]2O)c1,inactive
11,CCCCN1C(=O)[C@@H]([C@H](O)C2CCCCC2)NC(=O)C12CCN(Cc1ccc(Oc3ccc(C(=O)O)cc3)cc1)CC2,inactive
12,CC(C)c1nnc2ccc(-c3ocnc3-c3cc(F)ccc3F)cn12,inactive
13,O=C(O)[C@H](O)[C@@H](O)C(=O)O,inactive
14,CCc1ccc(O)c(C(C)(C)C)c1,inactive
15,O=C(NO)C1(NS(=O)(=O)c2ccc(Oc3ccc(F)cc3)cc2)CCOCC1,inactive
16,COc1cc2c(c(OC)c1OC)-c1ccc(OC)c(=O)cc1[C@@H](NC(C)=O)CC2,inactive
17,OCCOCCOCCO,inactive
18,OCc1ccccc1,inactive
19,CCn1nc(C)c2c1C(=O)NCC(c1ccc(O)cc1)=N2,inactive
20,OC(CCl)CCl,inactive

row,SMILES,outcome
1,CCCCCCOC(=O)CC(CC(=O)OCCCCCC)(OC(=O)CCC)C(=O)OCCCCCC,inactive
2,OCC(CO)(CO)CO,inactive
3,CCCCOC(=O)c1ccccc1,inactive
4,CCCCCCCC1CCC(=O)O1 (stereo not given),inactive
5,CCCCCCCC/C=C\CCCCCCCC(=O)OC[C@@H](O)[C@H]1OC[C@H](O)[C@H]1O,inactive
6,CCc1cccc(CC)c1N,inactive
7,CNC(C)=O,inactive
8,COCc1nnc(-c2ccc[n+]([O-])c2)n1-c1c(Cl)c(Cl)cc2[nH]c(=O)c(=O)[nH]c12,inactive
9,NC(=O)N1c2ccccc2C=Cc2ccccc21,inactive
10,CCCCCOC(C)=O,inactive
11,C[C@@H](Oc1ccc(CNC(=O)c2cccnc2Oc2ccc3c(c2)OCO3)c(F)c1)C(=O)O,inactive
12,CCCc1ccccc1,inactive
13,CCOC(N)=O,inactive
14,CC(C)CCCCCCOC(=O)C1CCCCC1C(=O)OCCCCCCC(C)C (stereo not given),inactive
15,O=c1[nH]cnc2c1ncn2[C@H]1CC[C@@H](CO)O1,inactive
16,O=S(=O)(O)c1ccc(N=Nc2c(O)ccc3cc(S(=O)(=O)O)ccc23)cc1,inactive
17,Nc1ccn([C@@H]2O[C@H](CO)[C@@H](O)[C@@H]2O)c(=O)n1,inactive
18,Cc1nccn1-c1ccc(Sc2cccc(C3(C(N)=O)CCOCC3)c2)cc1,inactive
19,CCCCC(CC)C(=O)OCCOCCOCCOC(=O)C(CC)CCCC (stereo not given),inactive
20,COS(C)(=O)=O,inactive
